Test results as given in PubChem BioAssay.
Measured potencies and affinities stand elsewhere. Records with an inconclusive call do not appear. Active and inactive are the calls of the source. Unless noted, the rule behind the calls is not given here.

Columns and labels:
[1] = RMG-1 ovarian cancer cell viability loss – cherry-pick, dose response (AID 687029;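 active = signal drop whose fitted half-maximal concentration is at most twice the top valid dose, in every test run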;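 note: cells exposed to compound for 96 hours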)
[2] = IOSE-T80 viability loss, PAX8-independent line – cell-based, cherry-pick, selectivity assay for PAX8 inhibitor project, dose response (AID 687032;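 active = fitted half-maximal concentration for viability loss no higher than twice the top valid dose, in every repeat run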;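 note: cells exposed to compound for 96 h before reading; 0% = neutral control wells and -100% = 2 µM mitoxantrone kill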)
[3] = CMV-driven luciferase expression suppression in HEK293 – cell-based, luminescence, dry powder, counter-screen for Pax8 inhibitor project, dose response (AID 743020;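 active = signal-lowering compounds whose fitted half-maximal concentration is at or below twice the top tested dose in every run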;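 note: HEK293 cells stably expressing the CMV luciferase reporter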)
[4] = toxicity toward immortalized ovarian surface epithelium – cell-based, plate reader, dry powder samples, cytotoxicity control for PAX8 inhibitor project, dose response (AID 743045);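 note: 0% = neutral control median and -100% = positive control median; more negative values mean more cell killing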
[5] = A2780 cell killing – plate reader, dry powder samples, cytotoxicity control, dose response (AID 743046);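 note: 0% = neutral control wells and -100% = cytotoxic reference compound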
[6] = OVCAR-3 cell viability loss – plate reader, dry powder samples, PAX8 inhibitor project, dose response (AID 743044); settings: max activity: at 35 µM, active compounds read low unless noted
[7] = OVCAR8 cell viability loss – plate reader, dry powder samples, PAX8 project, dose response (AID 743197)
[8] = IGROV1 cell killing – plate reader, dry powder samples, PAX8 inhibitor project, dose response (AID 743043);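 note: more negative means fewer viable cells or more cytotoxicity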
[9] = general cell-killing toxicity readout – plate reader, dry powder samples, cytotoxicity control for PAX8 inhibitor project, dose response (AID 743021)

O=C(Nc1ccc(F)cc1)N1C[C@@H]2N[C@H](C1)C2c1ccc(-c2ccccc2F)cc1 (stereo partly drawn)
inactive: outcome [1] | outcome [2] | outcome [3] | outcome [4] | outcome [5]

COc1ccc(NC(=O)Nc2ccc3c(c2)C(=O)N([C@H](C)CO)C[C@@H](C)[C@H](CN(C)Cc2ccc(C(F)(F)F)cc2)OCCCC[C@H](C)O3)cc1
inactive: outcome [1] | outcome [2] | outcome [3] | outcome [4] | outcome [5]

O=C(C[C@H]1CC[C@H]2[C@@H](COC[C@@H](O)CN2S(=O)(=O)c2cccc(Cl)c2)O1)Nc1ccc(-c2ccccc2)cc1
inactive: outcome [1] | outcome [2] | outcome [3] | outcome [4] | outcome [5]

COc1ccc(-c2ccc(C3[C@@H]4CN(Cc5cc(OC)cc(OC)c5)C[C@H]3N4)cc2)cc1 (stereo partly drawn)
inactive: outcome [1] | outcome [2] | outcome [3] | max activity [6] -15.8% [at 16 µM, active compounds read low] | activity change, negative = cytotoxicity [4] 6.64% [at 8 µM] | outcome [5]

N#C[C@H]1[C@@H](c2ccc(C#Cc3ccc(F)cc3)cc2)[C@H](CO)N1C(=O)C1CCCC1
inactive: outcome [1] | outcome [2] | outcome [3] | outcome [4]

CCc1cnc(N2[C@@H](C#N)[C@@H](c3ccc(C#CC(C)C)cc3)[C@@H]2CO)s1
inactive: outcome [1] | outcome [2] | outcome [3] | max activity [6] 27.5% [at 1 µM, active compounds read low] | outcome [4] | outcome [7]

COc1ccc(S(=O)(=O)N2CCCCN3[C@H](CO)[C@H](c4ccc(C#CC(C)C)cc4)[C@H]3C2)cc1
inactive: outcome [1] | outcome [2] | outcome [3] | outcome [5] | outcome [7]

C[C@H](CO)N1C[C@H](C)[C@@H](CN(C)S(=O)(=O)c2ccc(Cl)cc2)OCCCC[C@H](C)Oc2ccc(NS(=O)(=O)c3cccs3)cc2C1=O
inactive: outcome [1] | outcome [2] | outcome [3] | outcome [8] | outcome [5]

C[C@@H]1CCCCO[C@H](CN(C)CC2CCCCC2)[C@H](C)CN([C@H](C)CO)C(=O)c2cc(NS(=O)(=O)c3ccccc3)ccc2O1
inactive: outcome [1] | outcome [2] | outcome [3] | outcome [4] | outcome [5]

Cc1ccc(-c2ccc(C3[C@@H]4CN(C(=O)Nc5ccc(C(F)(F)F)cc5)C[C@H]3N4)cc2)cc1 (stereo partly drawn)
inactive: outcome [1] | outcome [2] | outcome [3] | outcome [8] | outcome [5]

C[C@@H]1CN([C@@H](C)CO)C(=O)Cc2cc(NS(=O)(=O)c3ccc(Cl)cc3)ccc2O[C@@H]1CN(C)CC1CCCCC1
inactive: outcome [1] | outcome [2] | outcome [3] | outcome [4] | outcome [5] | outcome [7]

COc1ccc(-c2ccc3c(c2)[C@H]2[C@H](CCN2S(=O)(=O)c2ccc(F)cc2)[C@H](CO)N3C)cc1
inactive: outcome [1] | outcome [2] | outcome [3] | outcome [4] | outcome [5]

COc1ccc2c3c(n(C)c2c1)[C@H](CO)NCC31CCN(Cc2cc(-c3ccccc3)on2)CC1
inactive: outcome [1] | outcome [2] | outcome [3] | max activity [6] 40.6% [at 0.5 µM, active compounds read low] | outcome [4] | outcome [5]

COc1ccccc1NC(=O)N1CCCCN2[C@H](CO)[C@H](c3ccc(-c4cccc(C)c4)cc3)[C@H]2C1
inactive: outcome [1] | outcome [2] | outcome [3] | outcome [4] | outcome [5] | outcome [7]

COc1ccccc1-c1ccc([C@@H]2[C@@H]3CN(S(=O)(=O)c4ccc(-c5ccccc5)cc4)C[C@H]2N3)cc1
inactive: outcome [1] | outcome [2] | outcome [3] | outcome [4] | outcome [5]

C[C@H](CO)N1C[C@H](C)[C@@H](CN(C)S(=O)(=O)c2cccs2)OCCCC[C@H](C)Oc2ccc(NS(=O)(=O)c3ccc(Cl)cc3)cc2C1=O
inactive: outcome [1] | outcome [2] | outcome [3] | outcome [4] | outcome [5]

C[C@H](CO)N1C[C@H](C)[C@@H](CN(C)Cc2ccc(-c3ccccc3)cc2)Oc2ccc(NS(=O)(=O)c3ccccc3)cc2CC1=O
inactive: outcome [1] | outcome [2] | outcome [3] | max activity [6] 6.95% | outcome [4] | outcome [7]

COc1ccc(NC(=O)N2C[C@@H]3N[C@H](C2)[C@@H]3c2ccc(-c3ccc(OC)cc3)cc2)cc1
inactive: outcome [1] | outcome [2] | outcome [3] | outcome [5]

C[C@H](CO)N1C[C@H](C)[C@@H](CN(C)S(=O)(=O)c2ccc(Cl)cc2)OCCCC[C@H](C)Oc2ccc(NS(=O)(=O)c3ccccc3)cc2C1=O
inactive: outcome [1] | outcome [2] | outcome [3] | outcome [8] | outcome [5] | outcome [7]

C[C@@H]1CN([C@H](C)CO)C(=O)c2cc(NC(=O)CCCCCC(=O)Nc3ccccc3N)ccc2O[C@@H]1CN(C)Cc1ccc(C(F)(F)F)cc1
inactive: outcome [1] | outcome [2] | outcome [3] | outcome [4] | outcome [5] | outcome [7]

COc1ccc(NC(=O)N2CC(=O)N3[C@@H](CO)[C@@H](c4ccc(/C=C/c5ccccc5)cc4)[C@@H]3C2)cc1
inactive: outcome [1] | outcome [2] | outcome [3] | max activity [6] 30.3% [at 16 µM, active compounds read low] | outcome [4] | outcome [5]

C[C@@H]1CCCCO[C@H](CN(C)Cc2ccc(Cl)c(Cl)c2)[C@@H](C)CN([C@@H](C)CO)C(=O)c2cc(NC(=O)c3ccccc3)ccc2O1
inactive: outcome [1] | outcome [2] | outcome [3] | outcome [4] | outcome [5]

Cc1ccc(S(=O)(=O)Nc2ccc3c(c2)C(=O)N([C@H](C)CO)C[C@H](C)[C@H](CN(C)Cc2ccc(C(F)(F)F)cc2)OCCCC[C@H](C)O3)cc1
inactive: outcome [1] | outcome [2] | outcome [3] | outcome [8] | outcome [5]

COc1ccc(NC(=O)N2CC(=O)N3[C@H](C2)[C@H](c2ccc(/C=C/c4ccccc4)cc2)[C@@H]3CO)cc1
inactive: outcome [1] | outcome [2] | outcome [3] | outcome [4] | outcome [7]

O=C1CN(S(=O)(=O)Cc2ccccc2)C[C@@H]2[C@@H](c3ccc(C#Cc4ccc(F)cc4)cc3)[C@@H](CO)N12
inactive: outcome [1] | outcome [2] | outcome [3] | max activity [6] -59.7% [at 16 µM, active compounds read low] | outcome [4] | outcome [5]

O=C(c1ccc(F)cc1)N1CC(=O)N2[C@@H](CO)[C@@H](c3ccc(C#Cc4ccc(F)cc4)cc3)[C@@H]2C1
inactive: outcome [1] | outcome [2] | outcome [3] | outcome [4] | outcome [5]

CCOc1ccc(CCN2C(=S)N([C@@H](Cc3ccc(O)cc3)CN3CCC[C@@H]3CN3C(=S)NC[C@@H]3CC(C)C)C[C@@H]2Cc2ccc(O)cc2)cc1
inactive: outcome [1] | outcome [2] | outcome [9]

CC(C)N1CCc2c(sc(NC(=O)c3ccc([N+](=O)[O-])o3)c2C(N)=O)C1
inactive: outcome [1] | outcome [2] | outcome [9]

N#C[C@H]1[C@@H](c2ccc(C#Cc3ccc(F)cc3)cc2)[C@H](CO)N1C(=O)Nc1ccc(F)cc1
inactive: outcome [1] | outcome [2] | outcome [3] | outcome [7]

Cc1ccc(C)c(CSC2=NCCN2C(=O)Cc2ccc([N+](=O)[O-])cc2)c1
inactive: outcome [1] | outcome [2] | outcome [9]

COc1cc(OC)c(NC2=CC(=O)C(=O)c3ccccc32)cc1Cl
inactive: outcome [1] | outcome [2] | outcome [9]

Oc1ccc2ccccc2c1N=Nc1nccs1
inactive: outcome [1] | outcome [2] | outcome [9]

CC(=O)NC(c1ccc2ccccc2c1)c1ccc2cccnc2c1O (stereo not drawn)
inactive: outcome [1] | outcome [2] | outcome [9]

Cn1nnnc1Sc1ncnc2scc(-c3cccc(F)c3)c12
inactive: outcome [1] | outcome [2] | outcome [9]

CC(=NNC(=S)N1CCC1)c1ccccn1
inactive: outcome [1] | outcome [2] | outcome [9]

CC(C)(C)OC(=O)NCCCC[C@H](NC(=O)c1[nH]cnc1C(=O)N[C@@H](Cc1ccccc1)C(=O)OC(C)(C)C)C(=O)OC(C)(C)C
inactive: outcome [1] | outcome [2] | outcome [9]

CC(=O)N1CCc2c(sc(NC(=O)c3ccc([N+](=O)[O-])o3)c2C#N)C1
inactive: outcome [1] | outcome [2] | outcome [9]

COc1cc(/C=N/NS(=O)(=O)c2ccc(C)cc2)ccc1OCc1cccc(C(=O)O)c1
inactive: outcome [1] | outcome [2] | outcome [9]

Cc1[nH]c2ccccc2c(=O)c1C(=O)/C=C/c1ccccc1
inactive: outcome [1] | outcome [2] | outcome [9]

Cc1ccc(S(=O)(=O)Nc2ccc3c(c2)C(=O)N([C@H](C)CO)C[C@H](C)[C@@H](CN(C)Cc2ccc(C(F)(F)F)cc2)OCCCC[C@H](C)O3)cc1
inactive: outcome [1] | outcome [2] | outcome [9]

CCOCCCNC(=O)c1ccc2c(c1)N=C(CC)c1cc(Br)ccc1S2
inactive: outcome [1] | outcome [2] | outcome [9]

Cc1cc(-n2c(SCC(=O)NCCC3=CCCCC3)nc3n[nH]c(C)c3c2=N)ccc1Cl
inactive: outcome [1] | outcome [2] | outcome [9]

COc1cc(/C=N/NS(=O)(=O)c2ccc(C)cc2)ccc1OCc1ccc(C(=O)O)cc1
inactive: outcome [1] | outcome [2] | outcome [9]

COc1ccccc1NS(=O)(=O)c1cccc(C(=O)N/N=C/c2ccc([N+](=O)[O-])o2)c1
inactive: outcome [1] | outcome [2] | outcome [9]

O=C(CCCN1C(=O)/C(=C\c2cccc(Br)c2)SC1=S)Nc1cccnc1
inactive: outcome [1] | outcome [2] | outcome [9]

COc1ccc(S(=O)(=O)Nc2ccc3c(c2)C(=O)N([C@@H](C)CO)C[C@H](C)[C@H](CN(C)Cc2ccc(C(F)(F)F)cc2)OCCCC[C@H](C)O3)cc1
inactive: outcome [1] | outcome [2] | outcome [3] | outcome [5] | outcome [7]

CC(C)C(=O)N1CCN(c2ccc(NC(=O)c3ccc([N+](=O)[O-])o3)cc2)CC1
inactive: outcome [1] | outcome [2] | outcome [9]

CN[C@H]1CCc2cc(OC)c(OC)c(OC)c2-c2ccc(OC)c(=O)cc21
inactive: outcome [1] | outcome [2] | outcome [9]

COc1c(C=O)c2c(c(OC)c1OC)-c1ccc(OC)c(=O)cc1C(NC(C)=O)CC2 (stereo not drawn)
inactive: outcome [1] | outcome [2] | outcome [9]

CN(C)CCNc1ccc(CO)c2sc3ccc(O)cc3c(=O)c12
inactive: outcome [1] | outcome [2] | outcome [9]

CS(=O)(=O)c1ncc(Cl)c(C(=O)Nc2ccc3ccccc3c2)n1
inactive: outcome [1] | outcome [2] | activity change, negative = cytotoxicity [9] 1.87% [at 8 µM]

CC1CCN(CCc2nc3cc(NS(=O)(=O)c4ccccc4)ccc3n2C)CC1
inactive: outcome [1] | outcome [2] | outcome [9]

O=C(NCCN1C(=O)S/C(=C\c2ccc(OC(F)F)cc2)C1=O)c1cnccn1
inactive: outcome [1] | outcome [2] | outcome [9]

C=C1C(=O)O[C@@H]2C[C@@H](C)[C@@H]3C=CC(=O)[C@@]3(C)[C@@H](OC(C)=O)[C@H]12
inactive: outcome [1] | outcome [2] | outcome [9]

Cc1ccc2nc(C)cc(Nc3ccc([N+](=O)[O-])cc3)c2c1
inactive: outcome [1] | outcome [2] | outcome [9]
